A short description of test [1]: BSK_3C_SRB: Viability Assessment in the BioMAP Diversity Plus: 3C Assay (AID 2283023).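 Note: fitted both ways against DMSO so a hit may be signal rise or drop.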 The note with it: primary human endothelial cells (HUVEC). A digest of the protocol:
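Human umbilical vein endothelial cells in the 3C system, treated 24 h. Total protein measured by 0.1% sulforhodamine B staining after 10% TCA fixation, read at 560 nm; bidirectional fit versus DMSO.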

Read-out in test [2]: Matrix Metallopeptidase 1 (MMP1), MMP1 (gene 4312)
The experiment in a line: BSK_BE3C_MMP1: BioMAP Diversity Plus: BE3C Assay for Matrix Metallopeptidase 1 (MMP1) Biomarker Activity (AID 2283024). Particulars: primary human bronchial epithelial cells; actives raise or lower the signal. The method in brief: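 Human primary bronchial epithelial cells (BE3C system) dosed for 24 h; MMP-1 quantified by ELISA. Bidirectional fit against DMSO; cytotoxicity tracked in parallel cultures by SRB total-protein staining.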

The nature of test [3]: BSK_3C_Vis: BioMAP Diversity Plus: 3C Assay for Morphology Visualization (AID 2283025).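 For AC50: light microscopy image of cell morphology used as background control.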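 Note: fitted both ways so gain or loss versus DMSO counts.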 The note with it: primary human endothelial cells (HUVEC). The method in brief:
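Human umbilical vein endothelial cell morphology was inspected by light microscopy 24 h after chemical dosing; scored bidirectionally relative to DMSO.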

Read-out in test [4]: Pselectin, SELP (gene 6403)
The experiment in a line: BSK_4H_Pselectin: BioMAP Diversity Plus: 4H Assay for Pselectin Biomarker Activity (AID 2283026). The note with it: primary human endothelial cells (HUVEC); actives raise or lower the signal. The method in brief: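 Primary human umbilical vein endothelial cells were treated 24 h, and cell-surface P-selectin was then quantified by ELISA. Bidirectional fit versus DMSO; cytotoxicity checked in parallel cultures by SRB total-protein staining.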

The nature of test [5]: BSK_4H_SRB: Viability Assessment in the BioMAP Diversity Plus: 4H Assay (AID 2283027).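 For AC50: curves fitted both ways versus DMSO so AC50 may be loss or gain.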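 Note: cells exposed to compound for 24 h before staining.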 The note with it: primary human endothelial cells (HUVEC). A digest of the protocol: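 Human umbilical vein endothelial cells were dosed with chemical and, after 24 h, fixed with 10% TCA, stained with 0.1% sulforhodamine B, and read at 560 nm to give total protein as a cytotoxicity measure. Bidirectional fitting relative to DMSO control.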

Test [6] in a line: BSK_BE3C_SRB: Viability Assessment in the BioMAP Diversity Plus: BE3C Assay (AID 2283028).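 For AC50: fitted both ways so AC50 may mark signal gain or loss versus DMSO.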 The note with it: primary human bronchial epithelial cells. A digest of the protocol: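 Human bronchial epithelial primary cells in confluent culture, 24 h after chemical dosing; total protein by 0.1% SRB staining after 10% TCA fixation, read at 560 nm. Bidirectional fitting versus DMSO baseline.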

Read-out in test [7]: Thrombomodulin, THBD (gene 7056)
Description: BSK_3C_Thrombomodulin: BioMAP Diversity Plus: 3C Assay for Thrombomodulin Biomarker Activity (AID 2283029). Particulars: primary human endothelial cells (HUVEC); actives raise or lower the signal. The method in brief:
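Human umbilical vein endothelial cells were exposed to chemicals for 24 h; cell-surface thrombomodulin quantified by ELISA, with bidirectional fitting against DMSO baseline.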

Read-out in test [8]: Urokinase-type plasminogen activator receptor (uPAR), PLAUR (gene 5329)
The experiment in a line: BSK_4H_uPAR: BioMAP Diversity Plus: 4H Assay for Urokinase-type plasminogen activator receptor (uPAR) Biomarker Activity (AID 2283030). The note with it: primary human endothelial cells (HUVEC); actives raise or lower the signal. The method in brief: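 Human umbilical vein endothelial cells in the 4H system, 24 h after chemical dosing. Cell-surface uPAR measured by ELISA, fitted in both directions versus DMSO; cytotoxicity checked by SRB total protein in parallel cultures.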

Read-out in test [9]: Vascular endothelial growth factor receptor 2 (Homo sapiens) (UniProt P35968)
The experiment in a line: BSK_4H_VEGFRII: BioMAP Diversity Plus: 4H Assay for Vascular endothelial growth factor receptor 2 (VEGFR2) Biomarker Activity (AID 2283031).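 For AC50: cell-surface VEGFR2 protein level quantified by ELISA.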 Particulars: primary human endothelial cells (HUVEC); actives raise or lower the signal. The method in brief:
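Primary human umbilical vein endothelial cells (4H system), 24 h exposure; cell-surface VEGFR2 measured by ELISA. Bidirectional fitting versus DMSO; cytotoxicity checked in parallel by SRB total-protein staining.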

For test [10], the target named is human Vitamin D Receptor (VDR), VDR (gene 7421) (UniProt P11473). Description: ATG_VDR_TRANS: Attagene TRANS-FACTORIAL HepG2 Assay for human Vitamin D Receptor (VDR) (AID 2283022; active = hit-call score of the fitted dose curve at least 0.9, where 1 is the maximum). The method in brief:
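HepG2 cells were transiently transfected with GAL4-UAS reporter units and a chimeric VDR-Gal4 construct, then dosed for 24 hours. Reporter mRNA was quantified by RT-PCR, fluorescent labeling, HpaI digestion and capillary electrophoresis; gain of signal analysed vs DMSO.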

Molecules are shown by their SMILES. Where “and” joins values, the source holds several entries; their conditions need not be identical. Equal values may be shown once. Results filed as inconclusive are left out. Some compounds were tested as several samples or in several runs, with calls that do not always agree. Calls of active or inactive are those of the source. Rule for the calls, unless noted: active = hit-call score of the fitted dose curve at least 0.9, where 1 is the maximum; inactive = score below 0.9.

human Vitamin D Receptor (VDR), VDR (gene 7421), sequence (P11473 whole entry, looked up, the tested form may be a part): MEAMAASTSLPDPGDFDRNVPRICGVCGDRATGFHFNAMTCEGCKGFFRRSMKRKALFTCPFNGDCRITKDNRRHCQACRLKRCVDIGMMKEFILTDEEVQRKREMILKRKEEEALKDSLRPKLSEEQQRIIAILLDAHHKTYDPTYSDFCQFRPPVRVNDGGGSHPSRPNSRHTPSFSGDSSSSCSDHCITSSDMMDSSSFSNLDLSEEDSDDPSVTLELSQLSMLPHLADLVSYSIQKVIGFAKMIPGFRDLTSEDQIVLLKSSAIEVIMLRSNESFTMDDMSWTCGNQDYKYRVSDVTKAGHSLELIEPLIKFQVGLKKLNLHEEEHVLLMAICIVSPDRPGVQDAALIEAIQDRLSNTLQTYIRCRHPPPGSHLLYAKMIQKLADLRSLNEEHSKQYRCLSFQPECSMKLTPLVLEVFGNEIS

For `CCCCNc1ccc(NCCCC)c2c1C(=O)c1ccccc1C2=O`, the result in [1], in test [3], in [4], in [5], in test [6] and in test [7] was inactive. Besides, the outcome in test [8] and in [9] was inactive. Moreover, the AC50 in test [2] was 6.81 µM (active).
As for `C=CC=CC=CCCCCC`, the outcome in test [1], in test [2], in test [3], in test [4], in test [5] and in [6] was inactive. Moreover, the result in [7], in test [8] and in [9] was inactive.
For the molecule `c1ccc2c(c1)ccc1ncccc12`, the AC50 was 14.3 µM (active) in test [1]; 38.9 µM (active) in test [3]; 20 µM (active) in test [4]; 20 µM (active) in test [5]; 20 µM (active) in test [8]. The outcome in test [2], in test [6], in test [7] and in [9] was inactive.
Regarding `C=CCOc1c(Br)cc(Br)cc1Br`, the AC50 in [1] was 29.3 µM (active); in test [2] it was 3.97 µM (active); in test [3] it was 14.1 µM (active); in test [4], 20 µM (active); in test [6], 31.4 µM (active); in test [7] it was 3.97 µM (active). In addition, in test [8], the AC50 is 31 µM (active). Further, the outcome in test [5] and in test [9] was inactive.
As for `CCO[Si](C)(OCC)OCC`, the result in [1], in test [2], in test [4], in test [5], in test [6] and in test [7] was inactive. Moreover, the outcome in test [8] and in test [9] was inactive.
For `C=CC(=O)OCC(Br)CBr` (centres undefined), the AC50 in [1] is 32.5 µM (active); in test [3], 16.6 µM (active); in test [4] it was 20 µM (active); in test [5] it was 31.6 µM (active); in test [8] it was 32.4 µM (active); in test [9], 37 µM (active). Further, the result in [2], in test [6] and in [7] was inactive.
With `Nc1ccc(N)c(Cl)c1`, the AC50 in [1] was 28.6 µM (active) and 30.6 µM (active); in [2] it was 150 nM (active) and 1.5 µM (active); in test [4] it was 6.21 µM (active) and 3.97 µM (active); in [5] it was 27.4 µM (active) and 30.5 µM (active); in [9], 10.2 µM (active). For the same molecule, the outcome in [6], in test [7], in [8] and in [9] was inactive.
In the case of `COc1ccc2nc(N)sc2c1`, the outcome in [1], in test [2], in test [3], in [4], in [5] and in test [6] was inactive. Further, the outcome in test [7], in test [8] and in test [9] was inactive.
For the molecule `CCOc1nc(F)cc2nc(S(=O)(=O)Nc3c(Cl)cccc3C(=O)OC)nn12`, the outcome in test [1], in test [2], in [3], in test [4], in test [5] and in [6] was inactive. The outcome in [7], in test [8] and in [9] was inactive.
`CO[Si](OC)(OC)c1ccccc1`: the call in test [10], in test [1], in [2], in test [4], in test [5] and in test [6] was inactive. Moreover, the result in [7], in test [8] and in [9] was inactive.
For `CCCCCCCCc1ccc(Nc2ccc(CCCCCCCC)cc2)cc1`, the result in test [10], in [1], in [2], in [3], in [4] and in [5] was inactive. Besides, the outcome in test [6], in [7], in test [8] and in test [9] was inactive.
Turning to `O=c1c2ccccc2oc2ccccc12`, the result in test [1], in [3], in test [4], in test [5], in test [6] and in test [7] was inactive. In addition, the outcome in test [8] and in test [9] was inactive. Also, the concentration at half-maximal activity (AC50) in test [2] is 0.139 µM (active).
On to `S=C(NC1CCCCC1)NC1CCCCC1`, for which the molecule was classed as inactive in test [10], in test [1], in test [2], in test [3], in test [4] and in test [5]. For the same molecule, the outcome in test [6], in test [7], in test [8] and in [9] was inactive.
For `C#CC1(O)CC[C@H]2[C@@H]3CCC4=CCCC[C@@H]4[C@H]3CC[C@@]21C` (some centres undefined), the molecule was classed as inactive in test [10] and in test [9]. The AC50 in test [1] was 6.9 µM (active); in test [2], 36.4 µM (active); in [3], 8.8 µM (active); in test [4], 11.4 µM (active); in test [5], 8.54 µM (active); in test [6] it was 29.9 µM (active). Further, the AC50 in test [7] was 12 µM (active); in test [8] it was 20 µM (active).
Turning to `CC1OC1C1CCC2(C)OC2C1` (centres undefined), the result in [1], in test [2], in test [3], in test [4], in test [5] and in [6] was inactive. Also, the outcome in [7] and in test [9] was inactive. Moreover, in test [8], the AC50 was 0.0907 µM (active).
Consider `COCc1c(C(C)C)nc(C(C)C)c(/C=C/[C@@H](O)C[C@@H](O)CC(=O)O)c1-c1ccc(F)cc1`, for which the AC50 in test [1] was 0.0434 µM (active); in test [3], 0.00941 µM (active); in [5], 0.0192 µM (active); in test [8] it was 0.456 µM (active). The result in [2], in test [7] and in test [9] was inactive.

(Values after PubChem BioAssay (EPA / NIEHS).)
